# The panel holds about 83,000 compounds, 20% with a hit somewhere; the sample as a whole holds those more often.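 For each line, cells grew in 96-well plates with the test compound present at a single concentration for 48 hours.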 Values without a mark were called inactive. Calls of active or inactive are those of the source. How the source made its calls: active means growth percent below 10; inactive means the rest.
# How the values were obtained:
# Test in all cases: NCI-60 one-dose screen, 48 h (100 = growth as untreated, 0 = no growth, -100 = all killed)
# Conditions in all cases: 10 µM unless noted
# [1] = test system: HCT-15 colon
# [2] = test system: HT29 colon
# [3] = test system: SNB-75 CNS
# [4] = test system: SNB-19 CNS
# [5] = test system: U251 CNS
# [6] = test system: PC-3 prostate
# [7] = test system: SK-MEL-5 melanoma
# [8] = test system: UACC-62 melanoma
# [9] = test system: LOX IMVI melanoma
# [10] = test system: SK-MEL-28 melanoma
SMILES,growth [1],growth [2],growth [3],growth [4],growth [5],growth [6],growth [7],growth [8],growth [9],growth [10]
CC(=O)n1cc([C@H]2CC[C@H](c3cn(C(C)=O)c4ccccc34)c3c2[nH]c2ccccc32)c2ccccc21,58.7%,67.7%,87.4%,93.2%,82.9%,53.2%,80%,64.4%,79.5%,100%
O=C(CNC1CCCCC1)Nc1ccc(-c2nc3ccccc3s2)cc1,62.9%,62.3%,67.3%,91%,65.1%,79.7%,90.8%,96.2%,73.9%,95.2%
CC(C)(C)c1cc(-c2nc3ccc(N4CCN(CCO)CC4)cc3[nH]2)cc(C(C)(C)C)c1O,-14.4% (active),4.47% (active),67.2%,74%,16%,58.3%,74%,26.7%,-35.5% (active),61.2%
N=C(N)c1ccc(-c2ccc(-c3ccc(Cl)cc3)o2)nc1,-75.1% (active),-92.9% (active),-97.8% (active),-87.2% (active),-98.1% (active),-90% (active),-98.8% (active),-96.8% (active),-90.4% (active),-94.2% (active)
CC(C)[C@H](CO)Nc1nc(Nc2ccc(C(=O)NCCNS(=O)(=O)c3cccc4c(N(C)C)cccc34)c(Cl)c2)c2ncn(C(C)C)c2n1,51.9%,9.2% (active),10.6%,24.6%,1.44% (active),17%,12.1%,22.2%,-3.44% (active),15.7%
COc1ccc(/C=N/NC(=O)Cn2c(Cc3cccc4ccccc34)nc3ccccc32)cc1,95.7%,108%,102%,92.2%,99.7%,83.2%,96.1%,87.7%,88.3%,109%
Cn1c(=O)c2c(nc3n2CCN(CCc2ccc(OCCN4CCOCC4)cc2)C3)n(C)c1=O,105%,107%,101%,108%,105%,94.1%,94.2%,98.8%,97%,111%
O=C(Nc1cccc(Cl)c1)c1cc([N+](=O)[O-])ccc1O,61.7%,49.8%,67.8%,53.3%,47.5%,35.4%,16.7%,18%,34%,28.6%
Cc1ccc(S(=O)(=O)N2CCC(C(=O)Nc3ccc(F)cc3F)CC2)cc1,103%,75.5%,93.2%,86.5%,101%,93.9%,64.8%,86.4%,82.3%,122%

# — PubChem BioAssay (NCI)
